Screening data from PubChem.
Sampled rows, rich in hits. Any-hit rate of the full collection: about 1%.
Mtb BioA inh – M. tuberculosis BioA enzyme inhibitors, primary screen, biochemical, plate reader, single point, HTS; 7,8-diaminopelargonic acid synthase BioA (Mycobacterium tuberculosis); purified M. tuberculosis BioA enzyme; inhibition, % at 9.99 µM; 360,000 tested, 0.096% active; AID 602481, 2012; in the data active = inhibition above about 40%
PriA SSB inh – inhibitors of Klebsiella pneumoniae PriA binding to SSB C-terminal tail, primary screen, biochemical, AlphaScreen | PriA–SSB C-terminal tail interaction (Klebsiella pneumoniae) | AlphaScreen SSBct-PriA binding, biotinylated peptide | inhibition, % at 33 µM | 430,000 tested, 0.6% active | AID 1272365, 2023; in the data active = inhibition mostly above about 37%, no sharp cut-off; inactive = mostly below about 20%
TcdB inh – TcdB glycohydrolase inhibitors, primary screen, biochemical, single point, plate reader | inhibition, % at 9.99 µM | 350,000 tested, 0.24% active | TcdB glycohydrolase enzymatic assay | AID 652162, 2013; in the data active = inhibition above about 10%
Target sequence (P18177 whole entry, looked up): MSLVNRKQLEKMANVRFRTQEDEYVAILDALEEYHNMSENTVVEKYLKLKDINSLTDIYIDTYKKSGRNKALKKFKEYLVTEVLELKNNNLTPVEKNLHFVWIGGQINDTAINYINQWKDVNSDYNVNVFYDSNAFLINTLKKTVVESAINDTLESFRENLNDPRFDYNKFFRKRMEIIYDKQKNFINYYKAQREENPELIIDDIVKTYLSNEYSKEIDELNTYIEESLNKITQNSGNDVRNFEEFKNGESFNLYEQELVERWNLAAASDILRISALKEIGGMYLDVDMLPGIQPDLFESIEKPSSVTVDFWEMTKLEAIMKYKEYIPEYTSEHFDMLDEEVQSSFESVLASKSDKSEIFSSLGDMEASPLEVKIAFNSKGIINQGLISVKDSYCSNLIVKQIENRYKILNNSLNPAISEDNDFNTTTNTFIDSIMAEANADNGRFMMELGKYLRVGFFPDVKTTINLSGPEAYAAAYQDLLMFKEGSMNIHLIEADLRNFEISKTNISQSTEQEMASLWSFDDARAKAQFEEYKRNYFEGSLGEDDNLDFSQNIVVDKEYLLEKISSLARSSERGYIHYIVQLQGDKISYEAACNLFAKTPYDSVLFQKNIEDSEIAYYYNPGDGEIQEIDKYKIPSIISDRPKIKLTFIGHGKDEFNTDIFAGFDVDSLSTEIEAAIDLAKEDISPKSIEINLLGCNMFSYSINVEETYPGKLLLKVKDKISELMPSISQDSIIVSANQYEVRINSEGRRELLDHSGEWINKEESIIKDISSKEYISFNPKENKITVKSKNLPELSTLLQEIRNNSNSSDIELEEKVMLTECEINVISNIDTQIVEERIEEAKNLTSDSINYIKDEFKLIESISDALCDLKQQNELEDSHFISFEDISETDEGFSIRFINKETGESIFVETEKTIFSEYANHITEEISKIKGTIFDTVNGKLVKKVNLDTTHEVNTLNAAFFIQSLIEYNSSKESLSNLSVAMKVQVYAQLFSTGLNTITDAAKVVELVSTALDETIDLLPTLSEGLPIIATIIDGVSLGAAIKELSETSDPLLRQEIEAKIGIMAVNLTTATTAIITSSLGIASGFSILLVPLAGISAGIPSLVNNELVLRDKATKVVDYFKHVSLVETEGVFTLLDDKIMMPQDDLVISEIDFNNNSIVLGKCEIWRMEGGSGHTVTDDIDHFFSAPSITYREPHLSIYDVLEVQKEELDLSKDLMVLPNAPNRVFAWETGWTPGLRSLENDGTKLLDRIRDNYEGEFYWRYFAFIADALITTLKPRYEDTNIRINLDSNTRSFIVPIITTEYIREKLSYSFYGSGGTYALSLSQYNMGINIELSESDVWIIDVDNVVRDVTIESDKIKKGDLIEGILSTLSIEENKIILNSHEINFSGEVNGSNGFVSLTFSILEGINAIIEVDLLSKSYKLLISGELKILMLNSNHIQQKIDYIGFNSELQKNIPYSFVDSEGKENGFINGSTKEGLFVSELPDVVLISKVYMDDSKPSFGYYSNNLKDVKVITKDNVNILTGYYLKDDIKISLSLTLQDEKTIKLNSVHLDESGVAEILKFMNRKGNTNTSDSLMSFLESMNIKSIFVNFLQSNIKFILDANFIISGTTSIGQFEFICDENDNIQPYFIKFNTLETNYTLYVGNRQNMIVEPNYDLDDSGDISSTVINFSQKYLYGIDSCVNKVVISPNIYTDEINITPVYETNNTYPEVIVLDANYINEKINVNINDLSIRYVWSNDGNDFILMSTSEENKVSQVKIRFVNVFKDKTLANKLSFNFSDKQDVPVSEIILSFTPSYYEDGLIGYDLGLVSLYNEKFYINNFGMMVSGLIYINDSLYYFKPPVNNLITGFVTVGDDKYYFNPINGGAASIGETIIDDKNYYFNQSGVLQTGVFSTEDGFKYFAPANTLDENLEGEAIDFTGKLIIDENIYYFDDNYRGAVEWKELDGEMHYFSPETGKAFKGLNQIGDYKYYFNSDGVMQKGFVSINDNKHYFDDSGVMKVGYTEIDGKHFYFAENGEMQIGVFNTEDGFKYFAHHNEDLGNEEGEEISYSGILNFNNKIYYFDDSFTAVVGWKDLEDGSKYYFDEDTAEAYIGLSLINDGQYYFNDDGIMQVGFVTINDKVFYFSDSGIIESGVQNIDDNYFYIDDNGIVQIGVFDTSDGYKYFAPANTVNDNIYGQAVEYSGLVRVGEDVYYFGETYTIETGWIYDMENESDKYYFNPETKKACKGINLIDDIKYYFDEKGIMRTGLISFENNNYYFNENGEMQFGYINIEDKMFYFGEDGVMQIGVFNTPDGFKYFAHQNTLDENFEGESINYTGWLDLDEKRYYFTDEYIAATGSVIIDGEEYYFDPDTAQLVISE
PrP UTR inh – inhibition of PrP 5' UTR reporter expression; cell-based PrP 5' UTR mRNA reporter, plate reader; AID 488862, 2010; inhibition, % (test concentration not listed); 340,000 tested, 0.35% active; in the data active = inhibition above about 52%
Mtb hypoxia inh – PubChem AID 1159583. M. tuberculosis hypoxia-regulated fluorescent reporter, fluorescence. fluorescence inhibition, % (concentration not given with the values). 300,000 tested, 0.1% active; in the data active = fluorescence inhibition mostly above about 23%, no sharp cut-off; inactive = mostly below about 17%
FadD28 binding – inhibitors of FadD28 bisubstrate probe binding, primary screen, biochemical, fluorescence polarization, single point; Mycobacterium tuberculosis FadD28 fatty-acid-AMP ligase; inhibition, % at 12.5 µM; 360,000 tested, 0.22% active; AID 588549, 2011; in the data active = inhibition above about 8.5%, passing the limit was not always enough
Each line names hits and unclear results; the compound was inactive in the other large screens; ! = not confirmed by another sample.

CC(=NNC(=O)c1ccc(NS(=O)(=O)c2cccs2)cc1)c1ccccc1	none (no result: Mtb BioA inh, TcdB inh, PrP UTR inh, FadD28 binding)
COc1ccc(CC(=O)N2CCN=C2SCc2ccc(Cl)c(Cl)c2)cc1OC	none (no result: Mtb BioA inh, TcdB inh, PrP UTR inh, Mtb hypoxia inh, FadD28 binding)
COc1cnc(-c2ccccn2)[nH]c1=O	PriA SSB inh 144! (no result: Mtb BioA inh)
NC(=O)Nc1ccc(Nc2ccccc2)cc1	TcdB inh 15 (no result: Mtb BioA inh)
O=C(Nc1ccc(Br)c(Cl)c1)c1ccco1	none (no result: TcdB inh)
O=[N+]([O-])c1ccc(O)c(C=NNC2=NS(=O)(=O)c3ccccc32)c1	PriA SSB inh 51.2 (no result: Mtb BioA inh, TcdB inh, PrP UTR inh, Mtb hypoxia inh, FadD28 binding)
O=c1c2c(-c3ccc([N+](=O)[O-])cc3)csc2nc2n1CCC2	Mtb hypoxia inh 36 (no result: TcdB inh)
Cc1ccc(-n2cc(CNC(C)Cn3cncn3)c(-c3ccc(F)cc3)n2)cc1 (stereo unspecified)	FadD28 binding inconclusive (no result: Mtb BioA inh)
CCCCCCCCCCCCCCCC(O)C[N+](C)(C)CCO (stereo unspecified)	FadD28 binding 34.8 (no result: Mtb BioA inh, Mtb hypoxia inh)
O=c1cc(-c2ccccn2)nc(-c2ccccn2)[nH]1	PriA SSB inh 152 (no result: Mtb BioA inh, TcdB inh, PrP UTR inh, Mtb hypoxia inh, FadD28 binding)
O=C(CCC1CCCCC1)NCCN1CCOCC1	none
C[C@H]1CN([C@@H](C)CO)C(=O)Cc2cc(NS(=O)(=O)c3ccc(Cl)cc3)ccc2O[C@@H]1CN(C)S(=O)(=O)c1ccc(Cl)cc1	none (no result: PriA SSB inh, PrP UTR inh, Mtb hypoxia inh, FadD28 binding)
C/C(CC(=O)NC(C)(C)C)=N\NC(N)=S	none (no result: Mtb BioA inh, PriA SSB inh, Mtb hypoxia inh)
CC(=NNC(=O)c1ccc(NS(=O)(=O)c2cccs2)cc1)c1ccccn1	PriA SSB inh 39 (no result: Mtb BioA inh, TcdB inh, PrP UTR inh, FadD28 binding)
COc1ccc(NC(=O)Nc2ccc3c(c2)C(=O)N([C@@H](C)CO)C[C@@H](C)[C@H](CN(C)C(=O)c2ccccc2)OCCCC[C@H](C)O3)cc1	none (no result: PriA SSB inh, PrP UTR inh, Mtb hypoxia inh, FadD28 binding)
COc1ccccc1CNC(=O)CN(c1ccc(C)cc1)S(=O)(=O)c1c(C)n[nH]c1C	TcdB inh 31 (no result: Mtb hypoxia inh)
C[C@@H]1CN([C@@H](C)CO)S(=O)(=O)c2ccc(-c3ccncc3)cc2O[C@@H]1CN(C)Cc1ccc(Oc2ccccc2)cc1	TcdB inh 14.1 (no result: PriA SSB inh, PrP UTR inh, Mtb hypoxia inh, FadD28 binding)
O=C(O)c1ccc2c(c1)C1C=CCC1C(c1ccncc1)N2 (stereo unspecified)	none
O=C(N/C(=C/C=C/c1ccccc1)C(=O)N1CCCCC1)c1ccc([N+](=O)[O-])cc1	PriA SSB inh 39 (no result: Mtb BioA inh)
CCOC(=O)C(C#N)=C1C=CNC(=O)N1	none (no result: Mtb BioA inh, TcdB inh, PrP UTR inh, Mtb hypoxia inh, FadD28 binding)
CCOC(=O)c1ccccc1NC(=O)CSc1nc(=O)n(CCN(CC)CC)c2c1CCCC2	none (no result: Mtb BioA inh, TcdB inh, PrP UTR inh, Mtb hypoxia inh, FadD28 binding)
O=C(CCc1ccccc1)Nc1ccc(S(=O)(=O)N2CCOCC2)cc1	none
CC(C)C1Nc2ccc(C(=O)O)cc2C2C=CCC21 (stereo unspecified)	FadD28 binding 9.3 (no result: Mtb BioA inh)
Nc1ccc(Sc2ccc(N)cc2)cc1	TcdB inh 13.4
COc1cc(OC)cc(C(=O)NCC(C)(O)C2CC2)c1 (stereo unspecified)	none (no result: Mtb BioA inh, TcdB inh, PrP UTR inh, Mtb hypoxia inh, FadD28 binding)
CCOC(=O)C1(Cc2cccc(Cl)c2)CCCN(C(=O)CCOC)C1 (stereo unspecified)	none
Cc1csc(NC(=O)CSc2ncc(-c3ccccc3)[nH]2)n1	PriA SSB inh 42!
O=S(=O)(c1ccc(Br)cc1)N1CCN(c2cc(-c3ccccc3)nc3ncnn23)CC1	none
CCOC(=O)c1c(NC(=S)NCCc2ccccc2)sc2c1CC(C(C)C)OC2 (stereo unspecified)	none (no result: TcdB inh)
CC(C)(C)OC(=O)N/N=C/c1ccc(N2CCOCC2)s1	none (no result: Mtb BioA inh, PriA SSB inh, Mtb hypoxia inh)
COc1ccc2c(c1)Cc1cc(NC(=O)c3ccccc3-c3ccccc3C(=O)O)ccc1-2	FadD28 binding 10.7 (no result: PriA SSB inh, PrP UTR inh, Mtb hypoxia inh)
COC(=O)NC1(C(=O)Nc2nc(-c3ccccn3)cs2)CCCC1	PriA SSB inh 95 (no result: Mtb BioA inh, TcdB inh, PrP UTR inh, Mtb hypoxia inh, FadD28 binding)
O=[N+]([O-])c1ccc(-c2nnc3n2CCCCC3)cc1	none (no result: Mtb BioA inh)
COC(=O)Cc1cc(=O)n(-c2nc3ccccc3[nH]2)[nH]1	PriA SSB inh 75 (no result: Mtb BioA inh)
CCSc1nnc(NC(=O)C2CC2c2ccccc2)s1 (stereo unspecified)	TcdB inh 12.0 (no result: Mtb BioA inh)
O=C(Nc1ccccc1F)N(Cc1ccc(F)cc1)Cc1nc2ccccc2c(=O)[nH]1	TcdB inh 24.2 (no result: Mtb BioA inh)
CC(=NNC(=O)c1cc(-c2cccs2)nc2ccccc12)c1ccccn1	PriA SSB inh 85 (no result: Mtb BioA inh, TcdB inh, PrP UTR inh, FadD28 binding)
CC(C)=NNC(=S)NC(C)(C)C	PriA SSB inh 43 (no result: Mtb BioA inh, TcdB inh, PrP UTR inh, Mtb hypoxia inh, FadD28 binding)
CO[C@H]1CN(C)C(=O)c2cc(NC(=O)C3CCOCC3)ccc2OC[C@@H](C)N(C)C[C@H]1C	none (no result: PriA SSB inh, PrP UTR inh, Mtb hypoxia inh, FadD28 binding)
CC(C)N(Cc1cnn(C)c1)Cc1nc(Cc2ccccc2Cl)no1	none (no result: Mtb BioA inh)
